Source: PubChem
Sampled rows, rich in hits. Any-hit rate of the full collection: about 19%.
HT1080 IDH1KD tx – toxicity to HT-1080 IDH1 knockdown cells (counter line); AID 686971; Potency, µM (titrated, usually from 46.1 µM), inactives show at the highest dose activity, negative = toxicity, actives largely listed as cytotoxic; actives 2% (n = 360,000); HT-1080 IDH1 knockdown viability, ATP luminescence, 48 h;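 also: 0% = DMSO wells and -100% = cell-free medium wells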
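Assay cells: HT-1080 with IDH1 knockdown, 750 per well, RPMI/5% FBS. Exposure: 48 h at 37 °C following 2 h pre-incubation. Read: CellTiter-Glo luminescence; fitted concentration-response, curve class assigned.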
HT1080-NT tox – kills 2HG-producing HT-1080-NT fibrosarcoma cells. Potency, µM (top dose mostly 46.1 µM), for the others: at the top dose activity, negative = less viability, most hits filed as cytotoxic. actives 1.6% (n = 360,000). HT-1080-NT fibrosarcoma viability, CellTiter-Glo ATP luminescence, 48 h;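 also: NT is the 2HG producing partner of a matched IDH1 knockdown line; 0% = DMSO-treated cells and -100% = media-only wells without cells; nearly all actives have a fitted effect of over 55% in size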
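Read-out is CellTiter-Glo luminescence after 10 minutes at room temperature, following 48 hours' compound treatment of HT-1080-NT cells (750 cells/well, RPMI, 5% FBS, 37 degrees C).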
TDP1 cell CPT – DT40-hTDP1 cell growth loss with CPT; Potency, µM (titrated, usually from 46.2 µM), inactives show at the highest dose activity change, negative = growth inhibition, actives largely listed as inhibitors; actives 12% (n = 420,000); chicken DT40 Tdp1-/-;hTDP1 cells + 20 nM CPT, ATP luminescence, 48 h; AID 686979; also: nearly all actives have a fitted effect of over 55% in size
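Chicken DT40 Tdp1-/- cells stably complemented with human TDP1 were seeded at 400 cells/well in medium containing 20 nM camptothecin, exposed to pin-transferred compounds, and grown at 37 °C for at least 48 hr. Viability was read as ATP luminescence.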
KB-V1 MDR tox – kills drug-selected multidrug resistant KB-V1 cells | KB-V1 MDR cells viability, CellTiter-Glo, 72 h | Potency, µM (titrated, usually from 46.1 µM), most hits filed as cytotoxic | actives 3.4% (n = 400,000) | AID 1347076; also: nearly all actives have a fitted effect of over 60% in size
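KB-V1 cells (P-gp-expressing MDR subline of KB-3-1) in phenol-red-free DMEM with 10% FBS were exposed to library compounds over a concentration series for 72 h at 37 degrees C. Viability read by CellTiter-Glo luminescence; concentration-effect curves fitted after normalization.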
DT40 TDP1 no CPT – qHTS for Inhibitors of human tyrosyl-DNA phosphodiesterase 1 (TDP1): qHTS in cells in absence of CPT. AID 686978, 2013. Potency, µM (top dose mostly 46.2 µM), for inactives: top-dose activity change, negative = growth inhibition, actives largely listed as inhibitors. DT40 Tdp1-/- hTDP1 cells, no CPT, ATP luminescence, 48 h. actives 15% (n = 420,000); also: nearly all actives have a fitted effect of over 55% in size
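Compound effects on proliferation are scored in DT40 Tdp1-/-;hTDP1 cells in the absence of CPT. ATP levels (CellTiter-Glo luminescence) are recorded after a ≥48 hr, 37 °C incubation.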
KB-3-1 tox – KB-3-1 parental cell cytotoxicity; KB-3-1 viability, CellTiter-Glo ATP luminescence, 72 h; Potency, µM (doses to about 46.1 µM), actives largely listed as cytotoxic; actives 1.4% (n = 400,000); also: nearly all actives have a fitted effect of over 60% in size
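Here the drug-naive KB-3-1 line serves as comparator for MDR sub-line selectivity; cells received compound titrations, 72 h at 37 °C, then CellTiter-Glo readout.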
* = called active by the depositor; i = inactive; u = inconclusive; x = no result shown; [ ] = another dose, or the depositor's remark. Calls follow the shape of the dose curve; as a rule, active = well fitted curve in the direction sought with a large enough effect; inconclusive = small, poorly fitted or top-dose-only effect, or another doubt; inactive = no such curve, though single readings can be large; an effect the other way counts as inactive or inconclusive. Unless noted, % is scaled to controls: 0 for no effect and ±100 for the full control effect; potency is read from the fitted curve at half-maximal effect.

SMILES	HT1080 IDH1KD tx	HT1080-NT tox	TDP1 cell CPT	KB-V1 MDR tox	DT40 TDP1 no CPT	KB-3-1 tox
CCC(Oc1ccccc1)C(=O)N1CC(C)CC(C)C1 (configuration not stated)	14.9%	12.1%	-4.3%	i	-4.5%	i
CCN1Cc2cccc(C(=O)Nc3ccc(F)cc3)c2C1=O	x	x	-8.7%	i	-18.9%	i
O=C(O[C@H]1[C@H](Cc2ccccc2)NS(=O)(=O)[C@H]2C[C@@H]3C=C[C@]12O3)c1ccccc1Br	x	x	u	i	u	i
O=C(CCOc1ccccc1)Nc1ccccc1	-1.5%[9.24 µM]	10.8%	21.5%	i	6.6%	i
CCc1noc(-c2ccc(N3CCCCC3)c([N+](=O)[O-])c2)n1	x	x	u	i	4.5%	i
CC(C)Oc1ccc(C(=O)Nc2ccc(Cl)c(S(=O)(=O)Nc3ccc(Cl)cc3)c2)cc1	-28.3%	u	u	5.8µM*	u	u
CCN(CC)CCC(c1ccc(OC)cc1)c1c(O)cc(OC)cc1OC (configuration not stated)	-9.7%	-12.3%	20.6µM*	i	u	i
C[C@@H]1NS(=O)(=O)[C@H]2C[C@@H]3C=C[C@]2(O3)[C@H]1OC(=O)c1ccc(C(C)(C)C)cc1	-2.7%	-0.6%	23.1µM*	i	16.4µM*	i
COc1ccc(/C=N/NC(=O)c2csc(-n3nc(C)cc3C(F)(F)F)n2)cc1	1.4%	-7.8%	u	i	20.6µM*	7.31µM*
O=C(Nc1ccc(Oc2ccccc2)cc1)Nc1nnc(-c2ccncc2)s1	x	x	x	i	x	u
CCC1CCCCN1C(=O)c1ccc2c(c1)N(Cc1cccc(Cl)c1)C(=O)c1ccccc1S2(=O)=O (configuration not stated)	x	x	18.4µM*	x	16.4µM*	x
CCN(CC)S(=O)(=O)c1ccc(NC(=O)c2ccc(NS(C)(=O)=O)cc2)cc1	3.2%	-2.8%	-19.9%	i	-3.3%	i
O=C(Nc1ccn(-c2ccccc2)n1)c1ccc(Cl)cc1	-17.4%	-3.3%	-16.6%	18.4µM*	-24.8%	i
NC(=O)C1=C[C@@H](c2csc3ccccc23)C[C@@H](OCCCCO)O1	-10.6%	-1.0%	-2.7%	i	-19.2%	i
Cc1ccc(/C=C/C(=O)N2CC(C)CC(C)C2)o1 (configuration not stated)	u	u	1.46µM*	i	3.26µM*	i
O=C1CCCc2c1cc(-c1ccccc1)n2-c1ccccc1	u	u	-28.8%	11.6µM*	u	16.4µM*
Cc1cccc(-c2noc(-c3ccccc3OCC(=O)Nc3ccccc3[N+](=O)[O-])n2)c1	x	x	u	i	16.4µM*	i
CC(NC(=O)c1ccc2c(=O)n3c(nc2c1)CCCCC3)c1ccccc1 (configuration not stated)	-7.5%	-27.5%	-3.5%	u	-28.1%	i
C=CCn1nc([N+](=O)[O-])nc1Sc1cccc2cccnc12	u	u	5.17µM*	8.2µM*	4.11µM*	u
C[C@]12c3[nH]c4ccc(Cl)cc4c3CCN1C(=O)[C@@H](CC(=O)NCC13CC4CC(CC(C4)C1)C3)C[C@@H]2C(=O)N1CCCCC1	7.9%	4.3%	16.4µM*	i	16.4µM*	i
CC(C)(C)c1ccc(C(=O)N2CCCC2c2cccs2)cc1 (configuration not stated)	-8.8%	-3.5%	-17.2%	u	u	i
O=C1c2cc(O)c(O)cc2OC(c2ccc(O)c(O)c2)C1O (configuration not stated)	27.0%	15.3%	1.3%	i	5.4%	i
COc1ccc(F)cc1S(=O)(=O)NCCc1csc(-c2ccc(Cl)cc2)n1	x	x	u	i	u	i
COc1ccc(/C=C2\CN(Cc3ccccc3)C/C(=C\c3ccc(OC)cc3)C2=O)cc1	23.1µM*	u	10.3µM*	u	16.4µM*	u
C[C@@H](CC#N)CN1CC[C@H](C(C)(C)C)CCC1=O	5.3%	0.0%	1.0%	i	-4.2%	i
SMILES	HT1080 IDH1KD tx	HT1080-NT tox	TDP1 cell CPT	KB-V1 MDR tox	DT40 TDP1 no CPT	KB-3-1 tox
CCn1nccc1C(=O)Nc1nc2ccccc2n1CCN1CCCCC1	-18.4%	-4.6%	35.5µM*	i	u	i
COc1ccc(OC)c(S(=O)(=O)CC(=O)c2cc3ccc(OC)cc3oc2=O)c1	0.0%	-0.4%	-4.4%	i	-8.8%	i
COCCCN1C(=O)c2[nH]nc(-c3ccccc3O)c2C1c1ccc(OC)cc1 (configuration not stated)	x	x	16.4µM*	x	29.1µM*	x
CC(/C=C/C=C/c1ccccc1)=N/NC(=O)CNc1ccccc1C	2.8%	-1.8%	10.3µM*	i	u	i
Cc1cccc(OCCC(=O)NO)c1	-13.8%	u	10µM*	x	10µM*	x
Cc1ccc(SC[C@H](c2ccccc2)N2CCN(C)CCC2=O)cc1	5.7%	-0.4%	-16.5%	i	u	i
CC1(C)CC[C@@]23CC[C@]4(C)[C@@](OC2=O)(C3C1)[C@H]1O[C@H]1C1[C@@]2(C)CC[C@H](O)C(C)(C)C2CC[C@]14C (some centres not stated)	7.0%	4.0%	0.0%	i	-12.5%	i
O=C(c1cc2nc(-c3ccccc3)cc(-c3ccccc3)n2n1)N1CCCC1	7.4%	-0.6%	u	i	u	i
CCC(CC)Nc1ccc(C(CC(N)=O)NC(=O)c2ccccc2)cc1[N+](=O)[O-] (configuration not stated)	11.4%	14.3%	16.4µM*	i	14.6µM*	i
Fc1ccc(-c2cn3cc(Cc4ccc(Cl)cc4)sc3n2)cc1	x	x	-8.1%	i	-23.3%	u
COC1C(O)C(CO)OC1n1c(Br)nc2c(=O)[nH]c(N)nc21 (configuration not stated)	x	x	-11.7%	x	1.2%	x
CC1=C(C(=O)N2CCCCC2)C(c2ccc(Cl)cc2)n2c(nc3ccccc32)N1 (configuration not stated)	x	x	u	i	u	i
CCN1C(c2ccccc2)=C(c2ccccc2)S/C1=C\C=C1/SC(=S)N(C)C1=O	u	u	13µM*	i	9.2µM*	i
